10 compounds from PubChem BioAssay (NCI) can be followed below.

This is part of a sample that, as a whole, favours compounds with a hit. Of some 83,000 tested, about 20% had one in any assay.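 Testing used 96-well plates and a 48-hour single-concentration exposure. Example: -40 means 40% of the starting cells died.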 Unmarked numbers belong to inactive results. Active and inactive are the calls of the source. The calls were made as follows: active = growth percent below 10; inactive = the rest.

The assay relates to MDA-MB-468 breast. Put plainly: NCI-60 one-dose screen, 48 h (100 = growth as untreated, 0 = no growth, -100 = all killed). To be noted: 10 µM unless noted.
As for `Cc1nc2cc(Nc3nc(N4CCOCC4)nc(N4CCN(C)CC4)n3)ccc2n1Cc1ccccc1`, the growth is 111%.
As for `O=C(Nc1ccc2ccccc2c1)c1cc2ccccc2cc1O`, the growth is 123%.
On to `CC1(C)CC[C@]2(C(=O)N3CCOCC3)CC[C@]3(C)C(=CC[C@@H]4[C@@]5(C)C/C(=C/c6ccncc6)C(=O)C(C)(C)[C@@H]5CC[C@]43C)[C@@H]2C1`, for which the growth was 3.46% (active).
On to `CC(C)CCSc1nc(-c2ccc(F)cc2)c(C#N)c(N2CCCCC2)n1`, for which the growth is 104%.
As for `CC1=C[C@H]2c3c(c(O)c(O)c4oc5c(C)cccc5c(=O)c34)[C@H](c3cc(O)c(O)c4oc5c(C)cccc5c(=O)c34)[C@H]2C(C)(C)C1`, the growth is 21.6%.
Take `O=C(/C=C/c1cn(-c2ccccc2)nc1-c1ccc(Cl)cc1)c1ccc(F)cc1`: the growth was 100%.
In the case of `CNCCNc1nc2ccccc2c2c(=O)c3cc(F)ccc3sc12`, the growth is 51.6%.
As for `CCOC(=O)c1cc(C(=O)c2cc(OC)c(OC)c(OC)c2)n2ccccc12`, the growth is -7.14% (active).
Consider `CO[C@H](C(=O)[C@@H](O)[C@@H](C)O)[C@@H]1Cc2cc3cc(O[C@H]4C[C@@H](O[C@H]5C[C@@H](O)[C@H](O)C(C)O5)[C@H](O)C(C)O4)c(C)c(O)c3c(O)c2C(=O)[C@H]1O[C@H]1C[C@@H](O[C@H]2C[C@@H](O[C@H]3C[C@](C)(O)C(=O)C(C)O3)[C@@H](O)C(C)O2)[C@H](O)C(C)O1` (stereo not given in full), for which the growth is -46.7% (active).
In the case of `COC(=O)CNc1nc(N(C)O)nc(N(C)O)n1`, the growth was 30.6%.
